# Reference: PubChem BioAssay (NCATS)
# Records with an inconclusive call do not appear. A number with no mark means an inactive call. The source made the active and inactive calls. Calls come from the whole dose curve; as a rule, active = well fitted inhibition curve with a large enough effect; inconclusive = small, poorly fitted or top-dose-only effect; inactive = flat fitted curve, though single readings scatter.
# Tested on: NIH3T3
# Assay: Cytotoxic Profiling of Annotated Libraries Using Quantitative High-Throughput Screening (AID 1296008); note: nearly all actives have a fitted effect of over 60% in size
# Conditions: Five cell lines viability, CellTiter-Glo ATP luminescence, 48-72 h; max response: stronger effect = lower value
# In short: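 Compounds were pin-transferred onto cells and incubated 48 or 72 hr at 37 degree Celsius, 95% humidity. CellTiter-Glo was added, plates sat 10 min at room temperature, then ATP-coupled luminescence was imaged as the viability read-out.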
# % is set by controls: 0 for no effect and ±100 for the full control effect; potency is the fitted concentration of half-maximal effect.
Structure (SMILES),Potency,max response
Cc1nc(NC(=O)N2CCCC2C(N)=O)sc1-c1ccnc(C(C)(C)C(F)(F)F)c1 (centres undefined),9.2 µM (active),–
COc1ccc2c(c1)C(C(=O)N(Cc1ccc(N(C)C)cc1)c1ccc(C(C)C)cc1)CCC2 (centres undefined),–,3.67%
COc1cc2c(Nc3cc(F)c(Cl)c(Cl)c3)ncnc2cc1OCC1CCCN(C)CCC1,5.17 µM (active),–
COc1ccc(CCc2nc3c(C)c(-c4c(C)noc4C)c(C)cc3n2CCN2CCOCC2)cc1,–,-12.8%
